In PubChem BioAssay (NCATS):
The source made the active and inactive calls. The call rests on the fitted dose curve.

How the values were obtained:
Test in all cases: Confirmatory Screen for Target Class Profiling of Small Molecule Inhibitors of Methyltransferases (AID 1745852); on activity change, negative = inhibition: on the % scale 0 is the no-effect control and ±100 the full control effect
[1] = biological target: Catechol O-methyltransferase (Homo sapiens) (UniProt P21964); details: MTase-Glo luminescence, SAH detection, recombinant enzyme; measured here: COMT max response; stronger effect = lower value
[2] = biological target: Guanidinoacetate N-methyltransferase (Homo sapiens) (UniProt Q14353); details: activity change, negative = inhibition: at 57.3 µM (top of the series) unless noted
[3] = biological target: Nicotinamide N-methyltransferase (Homo sapiens) (UniProt P40261); details: MTase-Glo luminescence, SAH detection, recombinant enzyme; measured here: NNMT max response; stronger effect = lower value
[4] = biological target: Phenylethanolamine N-methyltransferase (Homo sapiens) (UniProt P11086); details: MTase-Glo luminescence, SAH detection, recombinant enzyme; measured here: PNMT max response; stronger effect = lower value
Potency means the concentration at half of the fitted maximal effect.

Phenylethanolamine N-methyltransferase (Homo sapiens), sequence (P11086 whole entry, looked up): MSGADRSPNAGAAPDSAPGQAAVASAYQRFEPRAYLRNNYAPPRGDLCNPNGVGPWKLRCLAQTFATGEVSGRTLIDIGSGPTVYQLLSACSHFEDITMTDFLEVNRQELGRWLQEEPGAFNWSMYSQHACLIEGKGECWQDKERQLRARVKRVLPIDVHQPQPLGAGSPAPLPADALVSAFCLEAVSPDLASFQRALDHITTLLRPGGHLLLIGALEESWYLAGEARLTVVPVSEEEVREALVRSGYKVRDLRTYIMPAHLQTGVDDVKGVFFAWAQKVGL
Nicotinamide N-methyltransferase (Homo sapiens), sequence (P40261 whole entry, looked up): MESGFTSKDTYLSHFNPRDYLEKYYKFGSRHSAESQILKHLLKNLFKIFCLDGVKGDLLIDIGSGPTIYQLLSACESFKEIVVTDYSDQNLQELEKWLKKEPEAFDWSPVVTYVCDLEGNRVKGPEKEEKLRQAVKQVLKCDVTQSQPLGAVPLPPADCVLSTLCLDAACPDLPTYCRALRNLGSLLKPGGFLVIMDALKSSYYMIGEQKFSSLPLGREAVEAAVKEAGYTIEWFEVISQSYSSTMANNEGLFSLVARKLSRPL
Catechol O-methyltransferase (Homo sapiens), sequence (P21964 whole entry, looked up): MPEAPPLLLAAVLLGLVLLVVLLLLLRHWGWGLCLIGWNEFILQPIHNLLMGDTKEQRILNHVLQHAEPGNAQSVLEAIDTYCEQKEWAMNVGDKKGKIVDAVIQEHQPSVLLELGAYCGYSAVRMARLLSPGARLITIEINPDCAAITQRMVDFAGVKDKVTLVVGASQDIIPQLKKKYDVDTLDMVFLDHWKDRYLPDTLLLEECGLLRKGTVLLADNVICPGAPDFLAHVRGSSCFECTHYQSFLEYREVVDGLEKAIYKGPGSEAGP

SMILES	activity [1] [%]	Potency [2]	activity [3] [%]	activity [4] [%]	activity change, negative = inhibition [2]
Cc1ccc(CN2C(=O)c3ccc(-c4ccco4)n3CC2(C)C(=O)NCc2ccc(Cl)cc2)cc1 (stereo unspecified)	0	inactive	-6.21	1.57	
CCN(CC)CCNC(=O)CCc1nnc2n(Cc3ccc(C)cc3)c(=O)c3ccccc3n12	-5.02		-14.5	0.867	-3.03%
CC(=O)Nc1cc(-c2cc(C(=O)NCc3cccnc3)c3c(c2)N(C)CCO3)ccn1	-17.6		-4.98	-28.5	-8.39% [at 85.7 µM]
O=C(Nc1ccc2ncnc(N3CCCCC3)c2c1)c1cc(F)ccc1F	-70.5	21.5 µM (active)	-79.2	-80.3	
COc1cccc(NC(=O)Cn2c(=O)oc3cc(S(=O)(=O)N4CCCCC4C)ccc32)c1 (stereo unspecified)	0.845		-2.27	-70.8	-1.86%
O=C(CCc1nnc2n(Cc3ccc(F)cc3)c(=O)c3ccccc3n12)N1CCC(N2CCCCC2)CC1	3.84		-4.81	0	0%
CCOc1ccccc1CN1CCC(Cc2nc(-c3cccnc3)n[nH]2)C1 (stereo unspecified)	2.59		-34.4	-0.0084	0.265%
Cc1noc2c(NC3CCN(C)CC3)cc(-c3cccs3)nc12	7.59		0.3	-6.76	13.7% [at 85.7 µM]
COc1cccc(N2C(=O)NC(=NC3CCCCC3)C23CCCN(CC2CCCCC2)C3)c1 (stereo unspecified)	-0.686		-50.3	1.19	10.7%
